# High-throughput results: PubChem, National Center for Advancing Translational Sciences (NCATS)
# HTT ATP protect = Huntington cell model cytoprotection by ATP luminescence; PC12 HTT-Q103 induced, cytoprotection, ATP luminescence, 40 h; Potency, µM (series often up to 56.4 µM), inactives show cytoprotection (ATP increase), most hits filed as activators; 230,000 compounds, 0.14% hits; further: potency means the concentration at half of the fitted maximal effect; % of control where 0% means no effect; nearly all actives have a fitted effect of over 45% in size
#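 Huntington model: PC12 line, ecdysone-inducible HTTQ103 exon1–GFP, tebufenozide 100 nM. Test articles in a dose series. Endpoint luminescence from cellular ATP.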
# VDR inh = inhibitors of human vitamin D receptor; Potency, µM, inactives show max response, negative = inhibition, usual class: inhibitors; P11473; 400,000 compounds, 0.93% hits; AID 504847; VDR-SRC2-3 peptide fluorescence polarization, 2 h; further: potency means the concentration at half of the fitted maximal effect; on the % scale 0 is the no-effect control and ±100 the full control effect
#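 Two reagent solutions held at 4 deg C in the dark were dispensed, compounds pinned at 23 nl, and the mixture incubated 2 h at room temperature. Read-out: fluorescence polarization of VDR–SRC2-3 peptide binding.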
# KDM4E inh = blocks human JMJD2E demethylase activity; B2RXH2; JMJD2E catalytic domain, FDH-coupled NADH fluorescence (FDH is formaldehyde dehydrogenase); Potency, µM (series often up to 57.1 µM), without a hit: top-dose activity change, negative = inhibition, most hits filed as inhibitors; 230,000 compounds, 1.6% hits; AID 2147; active means well fitted inhibition curve with a large enough effect, not every such curve was filed as active; inconclusive means small, poorly fitted or top-dose-only effect, or another doubt; inactive means no such curve, though single readings can be large or run the other way;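 further: potency means the concentration at half of the fitted maximal effect; 0% = wells with enzyme and -100% = buffer wells without enzyme; nearly all actives have a fitted effect of over 50% in size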
# Target sequence (B2RXH2 1-337 limits assumed): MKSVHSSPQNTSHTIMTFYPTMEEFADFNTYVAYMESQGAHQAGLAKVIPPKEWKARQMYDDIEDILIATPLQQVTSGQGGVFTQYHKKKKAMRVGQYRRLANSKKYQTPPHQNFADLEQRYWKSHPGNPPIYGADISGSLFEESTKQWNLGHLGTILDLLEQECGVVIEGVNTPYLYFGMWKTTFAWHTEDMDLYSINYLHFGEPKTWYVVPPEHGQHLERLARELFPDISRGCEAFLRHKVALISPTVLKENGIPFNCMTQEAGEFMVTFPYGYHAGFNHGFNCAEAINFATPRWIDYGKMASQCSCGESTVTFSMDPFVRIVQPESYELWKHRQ
# RGS12 GoLoco inh = RGS12 GoLoco-Gai1 interaction inhibition; 230,000 compounds, 0.44% hits; Potency, µM (top dose mostly 61.6 µM), for inactives: at the top dose activity, negative = inhibition, most hits filed as inhibitors; Gai1:RGS12 GoLoco peptide FP, rhodamine, 10 min; AID 880; active means well fitted inhibition curve with a large enough effect, not every such curve was filed as active; inactive means no such curve, though single readings can be large or run the other way; further: potency means the concentration at half of the fitted maximal effect; on the % scale 0 is the no-effect control and ±100 the full control effect; nearly all actives have a fitted effect of over 30% in size
# Target sequence (P63096 whole entry, looked up): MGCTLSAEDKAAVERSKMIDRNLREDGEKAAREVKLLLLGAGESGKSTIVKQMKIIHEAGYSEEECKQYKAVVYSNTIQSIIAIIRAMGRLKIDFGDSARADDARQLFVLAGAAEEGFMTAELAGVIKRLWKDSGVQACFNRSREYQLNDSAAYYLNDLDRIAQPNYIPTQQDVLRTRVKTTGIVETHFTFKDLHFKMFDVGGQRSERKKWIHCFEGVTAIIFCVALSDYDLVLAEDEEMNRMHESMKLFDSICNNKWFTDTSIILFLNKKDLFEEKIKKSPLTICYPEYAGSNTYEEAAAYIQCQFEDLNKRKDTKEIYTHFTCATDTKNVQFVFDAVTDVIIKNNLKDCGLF
# FBPA coupling cs = coupling enzyme interference in Giardia aldolase counter-screen | AID 2472 | coupling enzyme system counterscreen, AmpLite Red fluorescence | activity change, negative = inhibition, % at 58.2 µM, hits read low | 290,000 compounds, 0.67% hits; in the data active means activity change below about -30%; further: on the % scale 0 is the no-effect control and ±100 the full control effect
#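 Final compound at 57.5 uM, incubated 10 min at RT with coupling enzyme reagent (glyceraldehyde-3-phosphate), then 20 min with substrate and AmpLite Red detection. Fluorescence read at 525/598 nm; tests interference with the coupling assay, not aldolase inhibition.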
# HttQ103 aggreg = reduces HttQ103-GFP aggregates in PC12 cells | PC12 HttQ103-GFP aggregates, Acumen cytometry, 40 h | Potency, µM (series often up to 46.1 µM), inactives show top-dose activity change, negative = inhibition, most hits filed as inhibitors | 220,000 compounds, 1.1% hits; further: potency means the concentration at half of the fitted maximal effect; on the % scale 0 is the no-effect control and ±100 the full control effect; nearly all actives have a fitted effect of over 60% in size
#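 PC12 cells stably carrying ecdysone-inducible HTT exon 1 Q103–GFP were induced with tebufenozide (100 nM final) and treated with library compounds in titration. GFP aggregates in lysates were counted by laser scanning cytometry.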
# * marks the source's active call; other numbers are inactive results; ? = inconclusive; nt = no result shown; ! = not active in a repeat; [ ] = remark or other dose. Compounds with a hit are over-represented: about 2.3% of the library has one in this group of screens. Unless noted, the call rests on the fitted dose curve; in most records, active means well fitted curve in the direction sought with a large enough effect; inconclusive means small, poorly fitted or top-dose-only effect, or another doubt; inactive means no such curve, though single readings can be large; an effect the other way counts as inactive or inconclusive.
SMILES,HTT ATP protect,VDR inh,KDM4E inh,RGS12 GoLoco inh,FBPA coupling cs,HttQ103 aggreg
O=C(Nc1cccc(-c2nc3cccnc3s2)c1)c1ccco1,-55%,-12%,?,22%,-1,16µM*
COCCNc1nc2c(c(=O)n(C)c(=O)n2C)n1Cc1cccc(C)c1,-12%[10 µM],4%,11%,5%,0,16µM*
O=C(O)COc1ccc(/C=C/c2nc3ccc([N+](=O)[O-])cc3s2)cc1,-18%[10 µM],32µM*,1%,9%,0,-5%[9.22 µM]
C=C1C(=O)OC2C[C@@]3(C)CCCC(C)C3=CC12 (some centres undefined),nt,40µM*,-1%,3%,3,nt
CC[C@@H]1[C@H]2CCCCN3[C@@H]2[C@@H](C[C@H]3[C@@H]2C[C@H](C)C(=O)O2)[C@@H]2[C@H]1OC(=O)[C@H]2C,-12%,nt,nt,nt,nt,nt
Cc1cc(C)c2c(=O)n(CC(=O)NCCCN3CCN(c4ccccc4F)CC3)sc2n1,-9%[10 µM],16µM*,28µM*,20µM*,4,?
O=C(O)/C=C\c1ccc(O)c(O)c1,-21%,1%,11µM*,-35%[21.6 µM],-2,nt
Cn1sc(=O)n(Cc2ccccc2)c1=O,nt,5µM*,nt,nt,-2,nt
CCN(CC)c1ccc(/C=N/NC(=O)OC)c(O)c1,-51%,8%,13µM*,-11%,-2,-2%
CCn1nc(Cc2cccc3ccccc23)c(C#N)c1N,nt,1%,nt,nt,nt,nt
CCC(C)c1cc([N+](=O)[O-])cc([N+](=O)[O-])c1OC(=O)OC(C)C (centres undefined),nt,11µM*,nt,nt,-8,nt
CN(C)c1ccc(C(c2nnnn2C(C)(C)C)N2CCc3ccccc3C2)cc1 (centres undefined),-2%[10 µM],nt,-11%,-3%,1,13%
COC(=O)N1C(c2ccccc2)=Cc2ccccc2C1C1(C(=O)OC)CCCC1=O (centres undefined),-43%,?,-16%,6%,6,nt
COc1cc(C2N(c3ccccc3)CCN2c2ccccc2)cc(OC)c1OC,-2%,8%,?,3%,-36*,2%
O=S(=O)(c1cccs1)N1CCCc2cccc(O)c21,-15%,1%,?,-21%,-29,11µM*
CCCCC1=CC2=CC(=O)C(C)(OC(=O)CC)C(=O)C2=CN1C1CCCCC1 (centres undefined),?,-18%,28µM*!,6%[14.2 µM],-19,10%[9.22 µM]
CC(C)(C)c1ccc(OCC(=O)Nc2c(C(=O)c3ccc(F)cc3)oc3ccccc23)cc1,nt,-9%,nt,nt,nt,nt
Cc1ccc(S(=O)(=O)Nc2ccccc2C(=O)Nc2nc(-c3ccc(F)cc3)cs2)cc1,-44%[0.074 µM],-21%,11%,-20%,-4,9%
CCOc1ccc2nc(N(Cc3cccnc3)C(=O)c3ccc4c(c3)OCCO4)sc2c1,nt,10%,nt,nt,nt,nt
O=C1Cc2ccccc2C(=O)N1c1ccccc1,nt,-1%,nt,nt,-1,nt
Cc1ccc(C(=O)Cn2c(C(=O)/C=C/c3ccccc3)nc3ccccc32)cc1,-57%,-19%,18%,4%,-2,11µM*
CC(C)CNC(=O)CCSc1nc(-c2ccc3c(c2)OCO3)cc(C(F)(F)F)n1,nt,-7%,nt,nt,nt,nt
COC(=O)c1ccc(COc2ccc(/C=C(\C#N)c3nc4ccccc4[nH]3)cc2OC)o1,-14%,17%,22µM*,108%,0,3%
C/C(CC(=O)Nc1ccc(N(C)C)cc1)=N\NC(=O)c1ccc(Cl)cc1Cl,nt,-4%,nt,nt,2,nt
Oc1cc(O)c2c(c1)O[C@H](c1ccc(O)c(O)c1)[C@H](O)C2,?,-19%,11µM*!,-2%[21.6 µM],-1,nt
SMILES,HTT ATP protect,VDR inh,KDM4E inh,RGS12 GoLoco inh,FBPA coupling cs,HttQ103 aggreg
CCOc1ccc(-n2c(SCc3ccc([N+](=O)[O-])cc3)nnc2-c2ccccc2)cc1,10%[10 µM],0%,-1%,5%,0,20µM*
CCOc1cc(NC(=O)CCl)c(OCC)cc1NC(=O)CCl,-20%[10 µM],13%,?,1%,-13,24%[9.22 µM]
CCc1nnc(NC(=O)c2nc(SCc3ccccc3F)ncc2Cl)s1,nt,4%,nt,nt,nt,nt
Nc1ccc(Sc2ccc([N+](=O)[O-])cc2)cc1,-47%,3%,-1%,6%,-3,2%
COc1ccc(Cl)cc1NC(=O)Cn1c(=O)n(Cc2cccs2)c(=O)c2cccnc21,nt,9%,nt,nt,nt,nt
C=CCN(c1ccc(C(=O)Nc2cccc(C)c2)cc1)S(C)(=O)=O,nt,-4%,11%,12%,1,5%
COc1cc(Nc2nn(-c3ccc(OC(F)(F)F)cc3)nc2C(C)=O)cc(OC)c1,nt,5%,nt,nt,nt,nt
COC(=O)c1c[nH]n2c(=O)c(Cc3ccc(F)cc3Cl)c(C)nc12,-10%[0.074 µM],16%,1%,-4%,1,18µM*
CCCCCCCC(=O)NNC(=O)Cc1ccccc1,2%,-7%,9%,-2%,8,10%
CCCCS(=O)(=O)/C=C\C1C2C=CC(C2)C1S(=O)(=O)CCCC (centres undefined),-19%[10 µM],-5%,1%,1%,4,8%[9.22 µM]
Cc1c(Cl)cccc1Nc1ncccc1C(=O)O,-57%,5%,nt,nt,-6,2%
CCOc1ccc(C(=O)Nc2nc3ccccc3[nH]2)cc1OCC,-5%[10 µM],-1%,-3%,8%,-2,13µM*
CCCCCCCCCC[n+]1cccc2c3ccccc3ccc21,-160%,-27%,?,10µM*,6,?
Cn1c(CSc2ncccn2)nnc1SCC(=O)N1CCCCC1,-8%[10 µM],2%,2%,1%,1,-1%
Cc1cccc(-n2c(O)c(C=Nc3cccc(O)c3)c3ccccc3c2=O)n1,8%[10 µM],?,-6%,5%,-2,9%[9.22 µM]
CN(C)S(=O)(=O)c1ccc(C(=O)NCCSc2c(-c3ccc(Cl)cc3)[nH]c3ccccc23)cc1,nt,-4%,nt,nt,nt,nt
CC(=O)N1/C(=C/c2ccc(N(C)C)cc2)C(=O)c2ccccc21,-71%,32µM*,-4%,184%,-3,?
O=C(NCCc1ccccc1Cl)c1ccc2c(c1)nc1n2CCCCC1,nt,4%,nt,nt,nt,nt
